# Results with a measured potency or affinity are listed apart.
# Tests used:
# Klebsiella pneumoniae = settings: Concentration 32 ug.mL-1; ASSAY_TEST Inhibition of Bacterial Growth; detection method Absorption (OD600); MEDIA CAMHB; plate type 384well; NBS; CORNING #3640; time 18 hr
# Candida albicans = settings: 32 ug/mL
# Cryptococcus neoformans = settings: Concentration 32 ug.mL-1; ASSAY_TEST Inhibition of Fungal Growth; detection method Resazurin; Absorption (OD600-OD570); plate type 384well; NBS; CORNING #3640
Compound,Inhibition (Klebsiella pneumoniae) [%],Inhibition (Candida albicans) [%],Inhibition (Cryptococcus neoformans) [%]
O=C(N/N=C/C[C@@H]1[C@@H](/C=C/[C@@H](O)COc2cccc(Cl)c2)[C@H](O)C[C@@H]1O)c1ccncc1,18.63,0.21,-81.79
O=C(NN=C[C@H]1[C@H]2CC(O)OC[C@H]2C[C@H]1O)c1ccncc1 (stereo partly drawn),2.56,3.89,-80.47
NNC(=O)c1ccncc1 [ISONIAZID],18.82,0.98,-55.93
O=C(N/N=C1/C[C@@H]2[C@H](C1)[C@H](OC(=O)c1ccccc1)C[C@@H]2OC(=O)c1ccccc1)c1ccncc1,10.86,16.2,-110.81
O=C(NN=CC[C@@H]1[C@@H](/C=C/[C@@H](O)CCc2ccccc2)[C@H](OC(=O)c2ccccc2)C[C@@H]1O)c1ccncc1,14.41,5.97,-72.55
O=C(N/N=C1\C[C@@H]2[C@@H](CO)[C@H]1C[C@H]2Cl)c1ccncc1,21.63,-0.38,-60.68
O=C(N/N=C1\C[C@@H]2[C@H](COC(c3ccccc3)(c3ccccc3)c3ccccc3)C[C@H](CO)[C@@H]2C1)c1ccncc1,2.31,12.2,-65.69
O=C(N/N=C/C[C@@H]1[C@@H](/C=N/NC(=O)c2ccncc2)[C@H](O)C[C@@H]1O)c1ccncc1,9.84,0.98,-79.15
O=C1C[C@H]2[C@H](/C=N/NC(=O)c3ccncc3)[C@H](C[C@@H]2Cl)O1,20.57,3.46,-80.73
O=C(N/N=C/CCCO)c1ccncc1,3.72,0.75,-50.92
COC(=O)CCCCCC[C@@H]1[C@@H](/C=N/NC(=O)c2ccncc2)[C@H](O)C[C@@H]1O,5.87,0.11,-95.51

# From ChEMBL document CHEMBL4513156, “CO-ADD screening of NCPRI (Romania) compounds”
